This is a sample that favours compounds with a hit; in the whole collection about 2.4% have one here.
D2 ag-1: human D2 receptor agonism in beta-arrestin assay | hit rate 0.084% among 360,000 | P14416 | activation, % (test concentration not listed) | DiscoveRx PathHunter D2 beta-arrestin, luminescence, 90 min; 100% = 57 uM dopamine signal; in the data active = activation above about 40%
Target sequence (P14416 whole entry, looked up): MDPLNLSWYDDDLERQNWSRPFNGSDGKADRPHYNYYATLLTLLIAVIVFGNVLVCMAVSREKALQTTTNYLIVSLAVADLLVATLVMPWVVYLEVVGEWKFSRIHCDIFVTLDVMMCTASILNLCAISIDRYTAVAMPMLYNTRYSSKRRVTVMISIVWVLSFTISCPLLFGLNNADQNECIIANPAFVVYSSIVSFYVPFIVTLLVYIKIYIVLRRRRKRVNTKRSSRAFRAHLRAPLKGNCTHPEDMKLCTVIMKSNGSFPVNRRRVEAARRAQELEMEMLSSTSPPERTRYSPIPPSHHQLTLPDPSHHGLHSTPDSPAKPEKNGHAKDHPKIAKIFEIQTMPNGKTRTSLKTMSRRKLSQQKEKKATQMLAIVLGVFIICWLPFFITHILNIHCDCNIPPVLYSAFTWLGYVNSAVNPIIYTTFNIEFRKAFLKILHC
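DiscoveRx PathHunter D2 beta-arrestin cells (2,100/well) attached overnight, then compound-stimulated 90 min at 37 C in HBSS/10 mM HEPES/0.1% Tween-20 buffer; beta-galactosidase complementation read by luminescence after 1 h at ambient temperature. Dopamine 57 uM final (EC100) as control.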
D2 ag-2: D2 dopamine receptor (human) agonism; activation, % at 2 µM; HEK293 T-REx D2 cells, calcium flux agonist mode; hit rate 0.53% among 340,000;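 active = activation over 3 SD above normal in the single-dose calcium agonist read, cut at about 30% in these data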; note: 0% is about no effect
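Agonism scored from kinetic calcium signal (1 read/sec, 180 s) following compound pin transfer, after a 10 s baseline. Cells: HEK293 Trex line expressing inducible D2 receptor coupled to calcium, dye-loaded after overnight culture at 30 C.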
D2 PAM-1: D2 dopamine receptor (human) potentiation; P14416; HEK293 T-REx D2, calcium flux, EC20 dopamine potentiation; potentiation, % at 10 µM; hit rate 0.34% among 340,000; AID 485347;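 active = potentiation over 3 SD above the plate norm, cut at about 30% in these data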; note: 0% is about no effect
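Tetracycline-induced Hek293 Trex D2 cells, force-coupled to calcium, loaded with no-wash calcium dye. Compound added with 180 s kinetic read for agonism, then EC20 dopamine and a further 180 s read for potentiation.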
D2 PAM-2: positive allosteric modulators of human D2 dopamine receptor; hit rate 0.23% among 360,000; DiscoveRx D2 beta-arrestin cells, luminescence, 90 min; 100% = 57 uM dopamine signal; potentiation, % (test concentration not listed); P14416; in the data active = potentiation above about 50%
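PathHunter beta-arrestin assay in DiscoveRx D2 cells. Compounds were added with an EC20 of dopamine (50 nM final) for 90 min at 37 deg C. Luminescence was read 1 h after detection reagent, with 57 uM dopamine as the EC100 control.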
D2 antagonist: antagonists of human D2 dopamine receptor; P14416; HEK293 TREx D2 cells, calcium flux, dopamine EC80; inhibition, % at 10 µM; hit rate 2% among 340,000; AID 485344; in the data active = inhibition above about 30%; inactive = below that, where a call was filed; note: 0% is about no effect
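Antagonism is scored as inhibition of an EC80 dopamine-evoked calcium signal in a force-coupled, tetracycline-inducible HEK293 T-REx D2 line, with compound present 180 s before agonist.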
* = called active by the depositor; u = inconclusive; x = no result shown.

SMILES	D2 ag-1	D2 ag-2	D2 PAM-1	D2 PAM-2	D2 antagonist
O=C(c1cc2cc3ccc(Cl)cc3nc2o1)N1CCN(c2cccc(Cl)c2)CC1	x	0.8	2.5	x	x
N#Cc1cc(S(=O)(=O)c2ccccc2)c(N)[nH]c1=O	-4.7	0.8	4.2	-13.8	85.6*
C/C(=N\NC(=O)COc1cc(C)cc(C)c1)c1cccc(NC(=O)C2CCC2)c1	4.4	1.4	-13.2	6.7	-15.1
CC(=O)Nc1ccc(S(=O)(=O)N2CCN(c3cc(C(F)(F)F)ccn3)CC2)cc1	5.1	0.2	-7.2	-9.0	4.0
CC(=O)NC(c1cc(Cl)c2cccnc2c1O)C(C)C (centres undefined)	x	-0.2	-14.2	x	-6.8
CCOC(=O)C1=C(CNCCc2ccc(Cl)cc2)NC(=O)NC1c1ccc2c(c1)OCO2 (centres undefined)	-3.9	-0.9	30.6*	22.2	4.0
CCCN1CCC(NC(=O)Cc2cccc(C)c2)CC1	-0.5	2.4	3.0	-7.5	-7.2
Brc1ccc(C=Nc2ccc(Nc3ccccc3)cc2)s1	u	2.2	12.4	87.4*	-12.7
COc1ccc(NC(=O)CCc2c(C)nn(-c3ccc(N4CCCC4)nn3)c2C)cc1Cl	x	0.4	6.1	x	x
Cc1ccc(Cn2cc(C(=O)c3ccc4c(c3)OCO4)c(=O)c3cc(C)ccc32)cc1	x	-0.8	-5.0	x	x
OCCN1CCN(CC/C=C2/c3ccccc3CSc3ccccc32)CC1	-7.1	x	x	-15.0	x
COc1ccc(OC)c(NC(=O)c2nnn(CC(=O)Nc3ccc(C(C)C)cc3)c2N)c1	x	x	4.3	x	x
COc1ccc(NC(=O)CSC2=Nc3ccccc3C3=NC(CC(=O)NCc4ccc(F)cc4)C(=O)N23)cc1 (centres undefined)	x	0.8	6.5	x	x
COc1ccccc1N1CCN(C2CCCN(Cc3cc(F)cc(F)c3)C2)CC1 (centres undefined)	-4.0	0.5	0.3	-4.1	40.9*
CC1(OC(=O)C2CCCC2)C(=O)C=C2C=C(c3ccsc3)N(c3ccccc3)C=C2C1=O (centres undefined)	14.9	0.3	9.0	-1.5	36.0*
CN1CCN(CCCN2c3ccccc3Sc3ccc(Cl)cc32)CC1	x	x	x	x	71.9*
Cc1ccc(C)c(NC(=O)CCN2CCc3ccccc3C2)c1	-1.4	1.2	-19.7	-8.3	31.3*
COc1cccc(N2CCN(C(=O)c3ccc(CS(=O)c4cccc(Cl)c4)o3)CC2)c1 (centres undefined)	x	x	1.8	x	x
COc1ccc(-c2nnc(SCC(=O)Nc3cc(C)on3)o2)cc1	-6.0	2.1	14.9	-1.6	35.6*
CC(=O)c1ccc(NC(=O)Cn2c3ncccc3c(=O)n2-c2ccc(C)cc2)cc1	x	-1.1	11.0	x	x
O=C(Nc1sc2c(c1C(=O)NCC1CCCO1)CCC2)c1cc(=O)c2cc(Cl)ccc2o1 (centres undefined)	x	-0.7	-6.0	x	x
CCOc1ccc(OCC(=O)OCc2csc(CC(=O)Nc3ccccc3C)n2)cc1	1.4	1.1	42.2*	6.2	6.6
O=C(O)c1ccccc1-c1ccc(/C=C/c2cc(C(F)(F)F)[nH]c(=O)n2)o1	-2.6	45.2*	2.3	-0.3	16.0
CCCCOc1ccc(C(=O)NCC2(N3CCN(C)CC3)CCCCC2)cc1	x	x	-0.4	x	x
c1ccc(N2CCN(c3cnccn3)CC2)nc1	-2.4	-0.8	12.6	-10.9	2.9
SMILES	D2 ag-1	D2 ag-2	D2 PAM-1	D2 PAM-2	D2 antagonist
CSc1ccc(/C=C(/Sc2nnc(-c3ccccc3)o2)C(=O)O)cc1	-3.6	2.3	2.2	-6.5	-17.4
CCOC(=O)C(Cc1cc(C(C)=O)ccc1OC(C)C)C(=O)OCC	0.3	-2.7	-4.5	-17.4	54.2*
NS(=O)(=O)c1cc(C(=O)NCC2CCCCC2)ccc1Cl	2.7	1.3	4.8	-0.8	7.8
CCc1ccc(NC(=O)CSc2c(C)cnc3c2c(=O)n(C)c(=O)n3C)cc1	x	-0.7	-15.2	x	x
O=C(COC(=O)c1ccc(F)cc1F)NC1CC1	-3.4	0.2	2.3	-2.6	30.9*
CCNc1ccc(Br)cc(C(=O)/C=C/c2c(Cl)cccc2Cl)c1=O	-4.6	0.4	48.4*	-20.2	-12.6
Cc1cc(C)c(OCCCCNCc2ccccc2)c(Cl)c1	-1.7	-0.7	-13.8	-20.0	49.0*
OC(CN1CCN(c2ccccc2F)CC1)c1ccc(F)cc1 (centres undefined)	9.0	-0.1	9.8	-9.4	1.5
CCc1ccc(C2c3c(n[nH]c3C)C(=O)N2c2ccc(C)cc2)cc1 (centres undefined)	x	-0.4	9.5	x	x
COc1ccc(C2Nc3ccccc3C(=O)N2c2ccccc2)cc1CN1CCOCC1 (centres undefined)	3.5	0.3	-0.9	-12.6	30.1*
CCOc1cc(/C=N/Nc2nc(-c3cccc(S(=O)(=O)N4CCCC4)c3)cs2)ccc1O	u	-0.8	4.7	118.7*	-5.0
Cc1ccc(Nc2c(-c3ccc(N4CCOCC4)cc3)nc3c(C)cccn23)cc1	x	-1.4	x	x	x
O=C(CSc1nnc(-c2ccccc2)o1)c1ccc2c(c1)OCCO2	-0.4	0.2	6.1	-5.1	3.2
Cc1cccc(C(=O)Nc2cccc(C(=O)N/N=C/c3ccc4c(c3)OCO4)c2)c1	1.9	-0.6	-0.3	-4.7	37.3*
O=C(O)c1nc(-c2ccccc2)n(-c2ccccc2)n1	-3.8	0.0	-11.4	-29.7	-16.4
Cn1cccc([N+](=O)[O-])c1=O	-4.5	x	x	-15.8	x
CCCSc1nnc(Sc2nnnn2-c2ccccc2)s1	-2.1	-2.0	2.5	-11.5	44.5*
CCOc1ccccc1NC(=O)NNS(=O)(=O)c1ccc([N+](=O)[O-])cc1	-3.6	-0.5	5.1	17.6	-4.8
Cc1cccc(NS(=O)(=O)c2cc3c(cc2C)n(C)c(=O)c(=O)n3C)c1	2.7	36.2*	-11.3	0.4	25.9
CCOc1ccccc1NC(=O)CSc1ccc([N+](=O)[O-])cc1	-3.0	0.1	-14.3	-4.8	40.9*
CN1CCN(S(=O)(=O)c2ccc(Oc3ccc(F)cc3Br)nc2)CC1	-0.9	1.6	10.3	-1.1	4.8
O=C(Nc1cn(-c2ccccc2)nc1-c1ccc(Cl)cc1)c1ccccc1	-2.0	-1.1	6.7	-5.7	-11.4
CCc1c(-c2ccccc2)nc2ccccc2c1C(=O)NCCc1ccccc1	x	0.2	2.5	x	x
FC(F)(F)c1cccc(N2CCN(Cc3nnc(-c4ccc5c(c4)OCO5)o3)CC2)c1	x	-0.2	-16.3	x	x
CCOC(=O)c1c(-c2cccc([N+](=O)[O-])c2)csc1NC(=O)C1CC1	11.0	0.0	8.2	54.6*	-27.7
CC(C)(C)Cc1c(-c2ccc(C#N)cc2)nc2ccc(Cl)cn12	-15.3	x	x	-2.7	x
CC1CN(CCCCOc2ccc(Cl)c3ccccc23)CC(C)O1 (centres undefined)	-0.1	-2.5	-23.8	-12.2	58.3*

Screening data from PubChem BioAssay.
